Measurements published in PubChem BioAssay (NCI).
About 79,000 compounds went through this panel and 15% of them were active in at least one assay; those are over-represented in the sample as a whole. The source made the active and inactive calls. No stated cut-off is given here; in the data, active means growth inhibition above about 70%; inactive means the rest.

What was measured:
[1] = NCI Yeast Anticancer Drug Screen. Data for the wt1 strain (AID 149);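 further: 0% = growth of vehicle-treated wt1 cultures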; details: S. cerevisiae wt1 strain (SPY 50644) growth inhibition, active compounds read high
In short: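 Readout: yeast growth inhibition, normalised to vehicle controls, in the wt1 strain exposed to test compounds.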

[2] = NCI Yeast Anticancer Drug Screen. Data for the rad50EPP+ strain (AID 151);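 further: 0% = growth of vehicle-treated control cultures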; details: S. cerevisiae rad50 mutant strain, active compounds read high
In short: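 One strain with a rad50 alteration (rad50EPP+) was compound-treated, its growth then compared to that of vehicle controls.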

[3] = NCI Yeast Anticancer Drug Screen. Data for the mgt1 strain (AID 153); details: S. cerevisiae mgt1 mutant growth inhibition, active compounds read high
In short: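 After exposure of the mgt1 yeast mutant to compound, growth was measured and reported as inhibition compared with vehicle controls.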

[4] = NCI Yeast Anticancer Drug Screen. Data for the rad50 strain (AID 155);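 further: 0% = growth of vehicle-only cultures of the same strain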; details: S. cerevisiae rad50 strain growth inhibition, active compounds read high
In short: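 Compounds were tested on a yeast strain with an engineered DNA damage repair alteration; the reported value is growth inhibition normalised to vehicle treatment.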

[5] = NCI Yeast Anticancer Drug Screen. Data for the mec2-1 strain (AID 157); details: S. cerevisiae mec2-1 strain, active compounds read high
In short: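 Test agents were screened against the mec2-1 yeast strain, with defined DNA repair or cell cycle alteration. Growth was scored as inhibition against vehicle-only controls.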

[6] = NCI Yeast Anticancer Drug Screen. Data for the rad14 strain (AID 159);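 further: 0% = growth of vehicle-treated control cultures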; details: S. cerevisiae rad14 strain growth inhibition, active compounds read high
In short: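 Compound-treated yeast with a defined DNA-repair lesion; growth inhibition normalised to vehicle-treated cultures.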

[7] = NCI Yeast Anticancer Drug Screen. Data for the sgs1 mgt1 strain (AID 161);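 further: 0% = growth of cultures given vehicle only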; details: S. cerevisiae sgs1 mgt1 strain, active compounds read high
In short: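 Mutant yeast exposed to compound; growth scored against vehicle-only wells.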

[8] = NCI Yeast Anticancer Drug Screen. Data for the CLN2oe strain (AID 163);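 further: 0% = growth of vehicle-only control cultures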; details: S. cerevisiae CLN2oe strain, active compounds read high
In short: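 Here, growth inhibition in a cell-cycle-altered yeast strain after compound exposure was quantified against vehicle control growth.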

[9] = NCI Yeast Anticancer Drug Screen. Data for the cln2 rad14 strain (AID 165);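 further: 0% = growth equal to vehicle treated cultures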; details: S. cerevisiae cln2 rad14 strain, active compounds read high
In short: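 Growth of compound-exposed yeast (cln2 rad14 genotype) measured and expressed as inhibition relative to vehicle.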

[10] = NCI Yeast Anticancer Drug Screen. Data for the bub3 strain (AID 167); details: S. cerevisiae bub3 mutant strain, active compounds read high
In short: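 Growth of a checkpoint-deficient yeast mutant is measured after compound exposure. Values represent inhibition relative to vehicle.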

[11] = NCI Yeast Anticancer Drug Screen. Data for the wt2 strain (AID 169);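 further: 0% = growth of vehicle-treated yeast cultures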; details: S. cerevisiae wt2 strain growth inhibition, active compounds read high
In short: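 Genetically defined yeast strains from a DNA-repair/cell-cycle panel were used. Compound-exposed yeast growth was measured, and the inhibition was calculated relative to vehicle treatment.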

[12] = NCI Yeast Anticancer Drug Screen. Data for the mlh1 strain (AID 171);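 further: 0% = growth of vehicle-treated control cultures of the same strain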; details: S. cerevisiae mlh1 strain growth inhibition, active compounds read high
In short: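 Here the genetically defined yeast mutant is grown with each compound, and the extent to which its growth falls below that of vehicle-exposed cells is reported.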

[13] = NCI Yeast Anticancer Drug Screen. Data for the sgs1 strain (AID 173);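 further: 0% = growth of vehicle-only control cultures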; details: S. cerevisiae sgs1 mutant, active compounds read high
In short: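 Relative growth inhibition, referenced to vehicle, was determined in a yeast strain with a defined alteration affecting DNA damage repair or cell cycle control after compound exposure.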

[14] = NCI Yeast Anticancer Drug Screen. Data for the mlh1 rad18 strain (AID 175); details: S. cerevisiae mlh1 rad18 strain growth inhibition, active compounds read high
In short: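 In this whole-cell yeast screen, a strain with altered DNA damage repair is challenged with compound, and its growth is measured against matched vehicle-treated controls.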

[15] = NCI Yeast Anticancer Drug Screen. Data for the rad18 strain (AID 177); details: S. cerevisiae rad18 mutant growth inhibition, active compounds read high
In short: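 Screen uses a yeast strain with a defined lesion in DNA damage repair; compound effect is read as loss of growth compared to untreated vehicle cultures.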

[16] = at 5.0 µM (retest, dose inferred, filed as 0.5)
[17] = at 50.0 µM (retest, dose inferred, filed as 5.0)

## Cc1cc(C(C)(C)C)c(OCCCN2CCOCC2)c(C(C)(C)C)c1
[1]; at 1.2 µM
  growth inhibition: -1% (inactive)
[1]; at 3.7 µM
  growth inhibition: 0% (inactive)
[1]; at 11.0 µM
  growth inhibition: -3% (inactive)
[1]; at 33.0 µM
  growth inhibition: -7% (inactive)
[1]; at 100.0 µM
  growth inhibition: 62% (inactive)
[2]; at 1.2 µM
  growth inhibition: 0% (inactive)
[2]; at 3.7 µM
  growth inhibition: 3% (inactive)
[2]; at 11.0 µM
  growth inhibition: 3% (inactive)
[2]; at 33.0 µM
  growth inhibition: 19% (inactive)
[2]; at 100.0 µM
  growth inhibition: 47% (inactive)
[3]; at 1.2 µM
  growth inhibition: 0% (inactive)
[3]; at 3.7 µM
  growth inhibition: -4% (inactive)
[3]; at 11.0 µM
  growth inhibition: -9% (inactive)
[3]; at 33.0 µM
  growth inhibition: 4% (inactive)
[3]; at 100.0 µM
  growth inhibition: 99% (active)
[4]; at 1.2 µM
  growth inhibition: -1% (inactive)
[4]; at 3.7 µM
  growth inhibition: -6% (inactive)
[4]; [16]
  growth inhibition: 5% (inactive)
[4]; at 11.0 µM
  growth inhibition: 5% (inactive)
[4]; at 33.0 µM
  growth inhibition: 8% (inactive)
[4]; [17]
  growth inhibition: 50% (inactive)
[4]; at 50.0 µM
  growth inhibition: 75.5% (active)
[4]; at 100.0 µM
  growth inhibition: 94% (active)
[5]; at 1.2 µM
  growth inhibition: -1% (inactive)
[5]; at 3.7 µM
  growth inhibition: -5% (inactive)
[5]; [16]
  growth inhibition: -2% (inactive)
[5]; at 11.0 µM
  growth inhibition: -8% (inactive)
[5]; at 33.0 µM
  growth inhibition: -4% (inactive)
[5]; [17]
  growth inhibition: 12% (inactive)
[5]; at 50.0 µM
  growth inhibition: 59.5% (inactive)
[5]; at 100.0 µM
  growth inhibition: 98% (active)
[6]; at 1.2 µM
  growth inhibition: -2% (inactive)
[6]; at 3.7 µM
  growth inhibition: -1% (inactive)
[6]; at 11.0 µM
  growth inhibition: -5% (inactive)
[6]; at 33.0 µM
  growth inhibition: 15% (inactive)
[6]; at 100.0 µM
  growth inhibition: 99% (active)
[7]; [16]
  growth inhibition: 2% (inactive)
[7]; [17]
  growth inhibition: -10% (inactive)
[7]; at 50.0 µM
  growth inhibition: 82.2% (active)
[8]; at 1.2 µM
  growth inhibition: -5% (inactive)
[8]; at 3.7 µM
  growth inhibition: -4% (inactive)
[8]; at 11.0 µM
  growth inhibition: -15% (inactive)
[8]; at 33.0 µM
  growth inhibition: -17% (inactive)
[8]; at 100.0 µM
  growth inhibition: 97% (active)
[9]; [16]
  growth inhibition: -21% (inactive)
[9]; [17]
  growth inhibition: -81% (inactive)
[9]; at 50.0 µM
  growth inhibition: 24.3% (inactive)
[10]; at 1.2 µM
  growth inhibition: -5% (inactive)
[10]; at 3.7 µM
  growth inhibition: -1% (inactive)
[10]; [16]
  growth inhibition: -15% (inactive)
[10]; at 11.0 µM
  growth inhibition: -32% (inactive)
[10]; at 33.0 µM
  growth inhibition: 6% (inactive)
[10]; [17]
  growth inhibition: -10% (inactive)
[10]; at 50.0 µM
  growth inhibition: 75.5% (active)
[10]; at 100.0 µM
  growth inhibition: 94% (active)
[11]; at 1.2 µM
  growth inhibition: -2% (inactive)
[11]; at 3.7 µM
  growth inhibition: -3% (inactive)
[11]; at 11.0 µM
  growth inhibition: -8% (inactive)
[11]; at 33.0 µM
  growth inhibition: 9% (inactive)
[11]; at 100.0 µM
  growth inhibition: 98% (active)
[12]; at 1.2 µM
  growth inhibition: 3% (inactive)
[12]; at 3.7 µM
  growth inhibition: 2% (inactive)
[12]; at 11.0 µM
  growth inhibition: -3% (inactive)
[12]; at 33.0 µM
  growth inhibition: -16% (inactive)
[12]; at 100.0 µM
  growth inhibition: 97% (active)
[13]; at 1.2 µM
  growth inhibition: 0% (inactive)
[13]; at 3.7 µM
  growth inhibition: 0% (inactive)
[13]; at 11.0 µM
  growth inhibition: 0% (inactive)
[13]; at 33.0 µM
  growth inhibition: 25% (inactive)
[13]; at 100.0 µM
  growth inhibition: 98% (active)
[14]; [16]
  growth inhibition: -7% (inactive)
[14]; [17]
  growth inhibition: 48% (inactive)
[14]; at 50.0 µM
  growth inhibition: 83.8% (active)
[15]; at 1.2 µM
  growth inhibition: -1% (inactive)
[15]; at 3.7 µM
  growth inhibition: -7% (inactive)
[15]; at 11.0 µM
  growth inhibition: -19% (inactive)
[15]; at 33.0 µM
  growth inhibition: -9% (inactive)
[15]; at 100.0 µM
  growth inhibition: 98% (active)

## Cc1ccc2c3ccc4c(c3n(C)c2c1)C(=O)C=CC4=O
[1]; at 1.2 µM
  growth inhibition: -22% (inactive)
[1]; at 3.7 µM
  growth inhibition: -16% (inactive)
[1]; at 11.0 µM
  growth inhibition: -18% (inactive)
[1]; at 33.0 µM
  growth inhibition: -1% (inactive)
[1]; at 100.0 µM
  growth inhibition: 33% (inactive)
[2]; at 1.2 µM
  growth inhibition: -3% (inactive)
[2]; at 3.7 µM
  growth inhibition: 24% (inactive)
[2]; at 11.0 µM
  growth inhibition: 31% (inactive)
[2]; at 33.0 µM
  growth inhibition: 76% (active)
[2]; at 100.0 µM
  growth inhibition: 91% (active)
[3]; at 1.2 µM
  growth inhibition: 20% (inactive)
[3]; at 3.7 µM
  growth inhibition: 11% (inactive)
[3]; at 11.0 µM
  growth inhibition: 22% (inactive)
[3]; at 33.0 µM
  growth inhibition: 40% (inactive)
[3]; at 100.0 µM
  growth inhibition: 78% (active)
[4]; at 1.2 µM
  growth inhibition: -4% (inactive)
[4]; at 3.7 µM
  growth inhibition: -5% (inactive)
[4]; [16]
  growth inhibition: 7% (inactive)
[4]; at 11.0 µM
  growth inhibition: 3% (inactive)
[4]; at 33.0 µM
  growth inhibition: 10% (inactive)
[4]; [17]
  growth inhibition: 49% (inactive)
[4]; at 50.0 µM
  growth inhibition: 57.8% (inactive)
[4]; at 100.0 µM
  growth inhibition: 53% (inactive)
[5]; at 1.2 µM
  growth inhibition: -22% (inactive)
[5]; at 3.7 µM
  growth inhibition: -11% (inactive)
[5]; [16]
  growth inhibition: 7% (inactive)
[5]; at 11.0 µM
  growth inhibition: -3% (inactive)
[5]; at 33.0 µM
  growth inhibition: 23% (inactive)
[5]; [17]
  growth inhibition: 42% (inactive)
[5]; at 50.0 µM
  growth inhibition: 51.5% (inactive)
[5]; at 100.0 µM
  growth inhibition: 66% (inactive)
[6]; at 1.2 µM
  growth inhibition: -9% (inactive)
[6]; at 3.7 µM
  growth inhibition: -12% (inactive)
[6]; at 11.0 µM
  growth inhibition: -9% (inactive)
[6]; at 33.0 µM
  growth inhibition: -6% (inactive)
[6]; at 100.0 µM
  growth inhibition: 59% (inactive)
[7]; [16]
  growth inhibition: 9% (inactive)
[7]; [17]
  growth inhibition: 58% (inactive)
[7]; at 50.0 µM
  growth inhibition: 67.2% (inactive)
[8]; at 1.2 µM
  growth inhibition: -5% (inactive)
[8]; at 3.7 µM
  growth inhibition: -4% (inactive)
[8]; at 11.0 µM
  growth inhibition: -3% (inactive)
[8]; at 33.0 µM
  growth inhibition: 9% (inactive)
[8]; at 100.0 µM
  growth inhibition: 27% (inactive)
[9]; [16]
  growth inhibition: 18% (inactive)
[9]; [17]
  growth inhibition: 50% (inactive)
[9]; at 50.0 µM
  growth inhibition: 33.7% (inactive)
[10]; at 1.2 µM
  growth inhibition: -14% (inactive)
[10]; at 3.7 µM
  growth inhibition: -1% (inactive)
[10]; [16]
  growth inhibition: 43% (inactive)
[10]; at 11.0 µM
  growth inhibition: -11% (inactive)
[10]; at 33.0 µM
  growth inhibition: 16% (inactive)
[10]; [17]
  growth inhibition: 80% (active)
[10]; at 50.0 µM
  growth inhibition: 61.2% (inactive)
[10]; at 100.0 µM
  growth inhibition: 56% (inactive)
[11]; at 1.2 µM
  growth inhibition: -47% (inactive)
[11]; at 3.7 µM
  growth inhibition: -28% (inactive)
[11]; at 11.0 µM
  growth inhibition: -30% (inactive)
[11]; at 33.0 µM
  growth inhibition: -29% (inactive)
[11]; at 100.0 µM
  growth inhibition: 38% (inactive)
[12]; at 1.2 µM
  growth inhibition: -10% (inactive)
[12]; at 3.7 µM
  growth inhibition: -3% (inactive)
[12]; at 11.0 µM
  growth inhibition: 16% (inactive)
[12]; at 33.0 µM
  growth inhibition: 46% (inactive)
[12]; at 100.0 µM
  growth inhibition: 81% (active)
[13]; at 1.2 µM
  growth inhibition: -32% (inactive)
[13]; at 3.7 µM
  growth inhibition: -24% (inactive)
[13]; at 11.0 µM
  growth inhibition: -16% (inactive)
[13]; at 33.0 µM
  growth inhibition: 16% (inactive)
[13]; at 100.0 µM
  growth inhibition: 63% (inactive)
[14]; [16]
  growth inhibition: 21% (inactive)
[14]; [17]
  growth inhibition: 77% (active)
[14]; at 50.0 µM
  growth inhibition: 68% (inactive)
[15]; at 1.2 µM
  growth inhibition: 4% (inactive)
[15]; at 3.7 µM
  growth inhibition: 14% (inactive)
[15]; at 11.0 µM
  growth inhibition: 15% (inactive)
[15]; at 33.0 µM
  growth inhibition: 39% (inactive)
[15]; at 100.0 µM
  growth inhibition: 82% (active)
